Measured values reported in PubChem BioAssay (NCATS).
Inconclusive results are not listed. A number with no mark means an inactive call. Calls follow the shape of the dose curve; as a rule, active = well fitted cell-killing curve with a large enough effect; inconclusive = small, poorly fitted or top-dose-only effect; inactive = flat fitted curve, though single readings scatter. Where a SMILES comes first, the peptide text is derived from it. Bridges are numbered along the chain shown (N, C = ends). [ ]: non-standard residue; d: D form. hArg = N=C(N)NCCCC[C@H](N)C(=O)O; Mpa = O=C(O)CCS

Assay: qHTS of pediatric cancer cell lines to identify multiple opportunities for drug repurposing: Primary screen for BT-12 cells (AID 1347101);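 also: plate controls were DMSO for no effect and bortezomib positive control for full effect; nearly all actives have a fitted effect of over 25% in size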
Conditions: BT-12 viability, CellTiter-Glo luminescence, 48 h; series mostly up to 57.3 µM; activity change, negative = cytotoxic: at the top concentration
Summary of the method: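 Cells (500-1,000/well) rested 5 h, then received compounds for 48 h; metabolically active cells were measured by CellTiter-Glo luminescence. Final concentrations spanned up to 46 µM (MIPE, 11-point) or 0.59 nM-46 µM (NPC, 8-point) in primary screens, 11-point in follow-ups.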

Compound	activity change, negative = cytotoxic
CC(=O)NS(=O)(=O)c1ccc(N)cc1	4.6%
CCCCCC(C)N (stereo unspecified)	7%
CCCCCCCCCCC(CO)CCCCCCCC (stereo unspecified)	3.03%
CC1(c2ccccc2)OC(C(=O)O)=CC1=O (stereo unspecified)	10.6%
NC(=O)NS(=O)(=O)c1ccc(N)cc1	13.2%
CN1CCCN=C1COC(=O)C(O)(c1ccccc1)C1CCCCC1 (stereo unspecified)	1.5%
CC[C@H](C)[C@H](N)C(=O)O	8.03%
OCC(O)CS (stereo unspecified)	11.6%
CO[C@@]1(NC(=O)C(C(=O)O)c2ccc(O)cc2)C(=O)N2C(C(=O)O)=C(CSc3nnnn3C)CO[C@@H]21 (stereo partly specified)	18.2%
Cn1c([N+](=O)[O-])cnc1COC(N)=O	0.759%
CCN1CC(CCN2CCOCC2)C(c2ccccc2)(c2ccccc2)C1=O (stereo unspecified)	2.89%
NCC1CCC(C(=O)Oc2ccc(CCC(=O)O)cc2)CC1 (stereo unspecified)	8.17%
C[n+]1ccccc1/C=N/O	3.18%
COc1ccc(O)cc1	1.76%
NC(=O)[C@@H]1CSSCCC(=O)N[C@@H](CCCCN=C(N)N)C(=O)NCC(=O)N[C@@H](CC(=O)O)C(=O)N[C@@H](Cc2c[nH]c3ccccc23)C(=O)N2CCC[C@H]2C(=O)N1 ([Mpa][hArg]GDWPC-NH2; disulfide 1-7)	-4.62%
CCCCCCCCCCCCCCCCN	7.47%
COc1ccc(Cc2cnc(N)nc2N)cc1OC	18.4%
CCOC(=O)c1cccnc1	17%
CC1(C)S[C@@H]2[C@H](N=CN3CCCCCC3)C(=O)N2[C@H]1C(=O)O	3.99%

Compound	activity change, negative = cytotoxic
O=c1[nH]cnc2nc[nH]c12	18.1%
CCCCCCCCCCCCCCCCCCO	5.38%
COCC(=O)Nc1c(I)c(C(=O)NCC(O)CO)c(I)c(C(=O)N(C)CC(O)CO)c1I (stereo unspecified)	-0.458%
COc1nccnc1NS(=O)(=O)c1ccc(N)cc1	-4.86%
O=c1[nH]c(=O)n([C@H]2C[C@H](O)[C@@H](CO)O2)cc1I	-7.57%
CCN(CC)CCc1nc(-c2ccccc2)no1	12.2%
O=C1C(c2[nH]c3ccccc3c2O)=Nc2ccccc21	1.92%
CCCCCCCC(=O)OCC(O)CO (stereo unspecified)	-4.69%
O=C(O)Cc1ccc(CCNS(=O)(=O)c2ccc(Cl)cc2)cc1	8.71%
COc1ccc(-c2cc(=O)c3c(O)cc(O[C@@H]4O[C@H](CO[C@@H]5O[C@@H](C)[C@H](O)[C@@H](O)[C@H]5O)[C@@H](O)[C@H](O)[C@H]4O)cc3o2)cc1O	7.63%
Nc1c2c(nc3c1CCC3)CCCC2	-3.28%
CCN(CC)C(=O)c1cccc(C)c1	12.2%
CCCNC(C)(C)COC(=O)c1ccccc1	1.8%
CC(C)(C)C(=O)OCOC(=O)[C@@H]1N2C(=O)[C@@H](NC(=O)[C@H](N)c3ccccc3)[C@H]2SC1(C)C	1.92%
Cc1c(Cn2ccnc2)c2ccccc2n1CCC(=O)O	17.6%
CC1CCN(CCCC(=O)c2ccc(F)cc2)CC1	3.53%
CC(=O)Nc1ccc(OCCOCCOc2ccc(NC(C)=O)cc2)cc1	1.09%
CCCCCCCCCCOc1cc2c(=O)c(C(=O)OCC)c[nH]c2cc1OCC	6.24% [at 6.03 µM]
O=C1CC[C@@H](C(=O)O)N1	1.1%

Assay: qHTS of pediatric cancer cell lines to identify multiple opportunities for drug repurposing: Primary screen for Rh18 cells (AID 1347102); also: % is scaled to controls: 0 for no effect and ±100 for the full control effect; nearly all actives have a fitted effect of over 65% in size
Conditions: Rh18 rhabdomyosarcoma viability, CellTiter-Glo luminescence, 48 h; series mostly up to 46 µM; activity change, negative = cytotoxic: at the top concentration
Summary of the method: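 Cells (500-1,000/well) in growth media were settled 5 h at 37 degrees C, then given compounds for 48 h. Viability was read as CellTiter-Glo luminescence. Primary runs used MIPE at 11 points (0.78 nM-46 µM) and NPC at 8 points (0.59 nM-46 µM); follow-ups used 11 points.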

Compound	activity change, negative = cytotoxic
CC(=O)NS(=O)(=O)c1ccc(N)cc1	16.2%
CCCCCC(C)N (stereo unspecified)	18.9%
CCCCCCCCCCC(CO)CCCCCCCC (stereo unspecified)	8.83%
CC1(c2ccccc2)OC(C(=O)O)=CC1=O (stereo unspecified)	16.4%
NC(=O)NS(=O)(=O)c1ccc(N)cc1	14.1%
CN1CCCN=C1COC(=O)C(O)(c1ccccc1)C1CCCCC1 (stereo unspecified)	8.9%
CC[C@H](C)[C@H](N)C(=O)O	20.7%
OCC(O)CS (stereo unspecified)	9.58%
CO[C@@]1(NC(=O)C(C(=O)O)c2ccc(O)cc2)C(=O)N2C(C(=O)O)=C(CSc3nnnn3C)CO[C@@H]21 (stereo partly specified)	14.8%
Cn1c([N+](=O)[O-])cnc1COC(N)=O	0.0701%
CCN1CC(CCN2CCOCC2)C(c2ccccc2)(c2ccccc2)C1=O (stereo unspecified)	-4.19%
NCC1CCC(C(=O)Oc2ccc(CCC(=O)O)cc2)CC1 (stereo unspecified)	0.0263%
C[n+]1ccccc1/C=N/O	17.9%
COc1ccc(O)cc1	3.91%
NC(=O)[C@@H]1CSSCCC(=O)N[C@@H](CCCCN=C(N)N)C(=O)NCC(=O)N[C@@H](CC(=O)O)C(=O)N[C@@H](Cc2c[nH]c3ccccc23)C(=O)N2CCC[C@H]2C(=O)N1 ([Mpa][hArg]GDWPC-NH2; disulfide 1-7)	-0.139%
CCCCCCCCCCCCCCCCN	-0.942%
COc1ccc(Cc2cnc(N)nc2N)cc1OC	16.6%
CCOC(=O)c1cccnc1	24.6%
CC1(C)S[C@@H]2[C@H](N=CN3CCCCCC3)C(=O)N2[C@H]1C(=O)O	14.4%

Compound	activity change, negative = cytotoxic
O=c1[nH]cnc2nc[nH]c12	12.3%
CCCCCCCCCCCCCCCCCCO	4.83%
COCC(=O)Nc1c(I)c(C(=O)NCC(O)CO)c(I)c(C(=O)N(C)CC(O)CO)c1I (stereo unspecified)	8.17%
COc1nccnc1NS(=O)(=O)c1ccc(N)cc1	-2.59%
O=c1[nH]c(=O)n([C@H]2C[C@H](O)[C@@H](CO)O2)cc1I	8.32%
CCN(CC)CCc1nc(-c2ccccc2)no1	4.61%
O=C1C(c2[nH]c3ccccc3c2O)=Nc2ccccc21	9.51%
CCCCCCCC(=O)OCC(O)CO (stereo unspecified)	4.28%
O=C(O)Cc1ccc(CCNS(=O)(=O)c2ccc(Cl)cc2)cc1	5.4%
COc1ccc(-c2cc(=O)c3c(O)cc(O[C@@H]4O[C@H](CO[C@@H]5O[C@@H](C)[C@H](O)[C@@H](O)[C@H]5O)[C@@H](O)[C@H](O)[C@H]4O)cc3o2)cc1O	19.7%
Nc1c2c(nc3c1CCC3)CCCC2	-0.418%
CCN(CC)C(=O)c1cccc(C)c1	6.14%
CCCNC(C)(C)COC(=O)c1ccccc1	-6.87%
CC(C)(C)C(=O)OCOC(=O)[C@@H]1N2C(=O)[C@@H](NC(=O)[C@H](N)c3ccccc3)[C@H]2SC1(C)C	17.8%
Cc1c(Cn2ccnc2)c2ccccc2n1CCC(=O)O	24.9%
CC1CCN(CCCC(=O)c2ccc(F)cc2)CC1	-14.3%
CC(=O)Nc1ccc(OCCOCCOc2ccc(NC(C)=O)cc2)cc1	15.2%
CCCCCCCCCCOc1cc2c(=O)c(C(=O)OCC)c[nH]c2cc1OCC	5.32% [at 4.84 µM]
O=C1CC[C@@H](C(=O)O)N1	5.13%
